Results from PubChem BioAssay (NCATS).
For part of these data: Entries with a potency or affinity are not part of this list. Active and inactive are the calls of the source.

Columns and labels:
[1] = Ebola virus entry assay, blue channel fluorescence
[2] = Ebola virus entry assay, reporter ratio channel
[3] = Ebola virus entry assay, blue channel (ratio component)
[4] = Ebola virus entry reporter assay, green channel fluorescence
[5] = Ebola virus entry cell assay, ratio channel
[6] = AC50: Channel type: primary unless noted, outcome: Channel type: primary unless noted

Compound | outcome [1] | outcome [2, 6] | outcome [3] | outcome [4] | outcome [5] | AC50 [2, 6] | outcome ([2]; Channel type: confirmation) | outcome ([2]; Channel type: primary)
CCCNC(=O)NS(=O)(=O)c1ccc(Cl)cc1 | inactive | inactive | inactive | inactive | inactive | – | – | –
CC[N+](C)(C)c1cccc(O)c1 | inactive | inactive | inactive | inactive | inactive | – | – | –
CCOC(=O)[C@H](CCc1ccccc1)N[C@@H](C)C(=O)N1[C@H](C(=O)O)C[C@@H]2CCC[C@@H]21 | inactive | inactive | inactive | inactive | inactive | – | – | –
CC(C)(C(=O)O)c1ccc(C(O)CCCN2CCC(C(O)(c3ccccc3)c3ccccc3)CC2)cc1 (stereo not given) | inactive | inactive | inactive | inactive | inactive | – | – | –
O=C1NC(c2ccccc2)(c2ccccc2)C(=O)N1COP(=O)(O)O | inactive | inactive | inactive | inactive | inactive | – | – | –
Cc1[nH]cnc1CN1CCc2c(c3ccccc3n2C)C1=O | inactive | inactive | inactive | inactive | inactive | – | – | –
O=C(O)COCCN1CCN(C(c2ccccc2)c2ccc(Cl)cc2)CC1 (stereo not given) | inactive | inactive | inactive | inactive | inactive | – | – | –
CC(C)NC[C@@H](O)COc1ccc(CC(N)=O)cc1 | inactive | inactive | inactive | inactive | inactive | – | – | –
CC1=C(C(=O)O)N2C(=O)[C@@H](NC(=O)[C@H](N)c3ccc(O)cc3)[C@H]2SC1 | inactive | inactive | inactive | inactive | inactive | – | – | –
Cn1c(=O)c2c(ncn2CC(O)CO)n(C)c1=O (stereo not given) | inactive | inactive | inactive | inactive | inactive | – | – | –
CO[C@@]12[C@H](COC(N)=O)C3=C(C(=O)C(C)=C(N)C3=O)N1C[C@@H]1N[C@@H]12 | inactive | inactive | inactive | inactive | inactive | – | – | –
CC(C)n1c(/C=C/[C@@H](O)C[C@@H](O)CC(=O)O)c(-c2ccc(F)cc2)c2ccccc21 | inactive | inactive | inactive | inactive | inactive | – | – | –
O=NN(CCCl)C(=O)NCCCl | inactive | inactive | inactive | inactive | inactive | – | – | –
CCC1(c2ccccc2)C(=O)NCNC1=O | inactive | inactive | inactive | inactive | inactive | – | – | –
CC1(C)NC(=O)N(c2ccc([N+](=O)[O-])c(C(F)(F)F)c2)C1=O | inactive | inactive | inactive | inactive | inactive | – | – | –
CS(=O)(=O)OCCCCOS(C)(=O)=O | inactive | inactive | inactive | inactive | inactive | – | – | –
O=C(O)CCCc1ccccc1 | inactive | inactive | inactive | inactive | inactive | – | – | –
CC(C)c1nc(CN(C)C(=O)N[C@H](C(=O)N[C@@H](Cc2ccccc2)C[C@H](O)[C@H](Cc2ccccc2)NC(=O)OCc2cncs2)C(C)C)cs1 | inactive | – | inactive | inactive | inactive | 22.4 µM (active) | – | –
CC(C)(C)C(=O)OCOP(=O)(COCCn1cnc2c(N)ncnc21)OCOC(=O)C(C)(C)C | inactive | inactive | inactive | inactive | inactive | – | – | –
CCN(CC)CCNC(=O)c1cc(Cl)c(N)cc1OC | inactive | inactive | inactive | inactive | inactive | – | – | –
O=C1CCC(N2C(=O)c3ccccc3C2=O)C(=O)N1 (stereo not given) | inactive | inactive | inactive | inactive | inactive | – | – | –
CCCc1cc(=O)[nH]c(=S)[nH]1 | inactive | inactive | inactive | inactive | inactive | – | – | –
CC(C)Nc1cccnc1N1CCN(C(=O)c2cc3cc(NS(C)(=O)=O)ccc3[nH]2)CC1 | inactive | inactive | inactive | inactive | inactive | – | – | –
CCCCC1=NC2(CCCC2)C(=O)N1Cc1ccc(-c2ccccc2-c2nn[nH]n2)cc1 | inactive | inactive | inactive | inactive | inactive | – | – | –
CCCCNc1ccc(C(=O)OCCOCCOCCOCCOCCOCCOCCOCCOCCOC)cc1 | inactive | inactive | inactive | inactive | inactive | – | – | –
COc1cc(C(=O)NCc2ccc(OCCN(C)C)cc2)cc(OC)c1OC | inactive | inactive | inactive | inactive | inactive | – | – | –
N[C@@H](C(=O)N[C@@H]1C(=O)N2C(C(=O)O)=C(Cl)CS[C@H]12)c1ccccc1 | inactive | inactive | inactive | inactive | inactive | – | – | –
COC1=CC(=O)C[C@@H](C)[C@]12Oc1c(Cl)c(OC)cc(OC)c1C2=O | inactive | – | – | inactive | inactive | – | inactive | inactive
Cc1nc(-c2ccc(OCC(C)C)c(C#N)c2)sc1C(=O)O | inactive | inactive | inactive | inactive | inactive | – | – | –
CCCC(=O)Nc1ccc(OCC(O)CNC(C)C)c(C(C)=O)c1 (stereo not given) | inactive | inactive | inactive | inactive | inactive | – | – | –
